From PubChem BioAssay (NCATS) come the findings set out here.

Test [1] has as its system CRL-7250. Kind of test: Cytotoxic Profiling of Annotated Libraries Using Quantitative High-Throughput Screening (AID 1296008). For max response: % is set by controls: 0 for no effect and ±100 for the full control effect. Note: potency is the fitted concentration of half-maximal effect. The following applies: Five cell lines viability, CellTiter-Glo ATP luminescence, 48-72 h; max response: active compounds read low. Put shortly:
(§1)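 Cytotoxicity was measured as CellTiter-Glo ATP luminescence, read after 10 min at room temperature. Compound treatment of the cells lasted 48 or 72 hr at 37 degrees Celsius in a qHTS format.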

In test [2] the test system is HEK293. The description is as above. As to conditions: Five cell lines viability, CellTiter-Glo ATP luminescence, 48-72 h; max response: active compounds read low. Put shortly: as §1
For test [3], the system named is HaCat. Described as above. As to conditions: Five cell lines viability, CellTiter-Glo ATP luminescence, 48-72 h; max response: active compounds read low. The procedure, abridged: as §1
Test [4] deals with NIH3T3. The test is described as above. The following applies: Five cell lines viability, CellTiter-Glo ATP luminescence, 48-72 h; max response: active compounds read low. The procedure, abridged:
as §1

Test [5] deals with HACAT. Kind of test: qHTS assay to identify novel small-molecules to repurpose for Merkel cell carcinoma treatment (AID 1296009). The following applies: MCC and control cell lines, CellTiter-Glo viability, 72 h; at 44.8 µM (top of the series) unless noted. Put shortly: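 Cell viability, measured as CellTiter-Glo luminescence, was normalized between DMSO and no-cell wells. The cells had been exposed to 8- or 11-point compound dilutions for 72 hr at 37 degree celsius.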

Records with an inconclusive call do not appear. Values without a mark were called inactive. Active and inactive are the calls of the source. Calls come from the whole dose curve; as a rule, active = well fitted inhibition curve with a large enough effect; inconclusive = small, poorly fitted or top-dose-only effect; inactive = flat fitted curve, though single readings scatter.
Note: nearly all actives have a fitted effect of over 60% in size.

With `CCCC(=O)Nc1ccc(O)c(C(C)=O)c1`, the max response was -0.565% in test [1] and 3.73% in test [4]. The compound was classed as inactive in test [2], in test [3] and in test [5].
Turning to `Cc1ccc(C(=O)Oc2ccc(C(O)CNC(C)(C)C)cc2OC(=O)c2ccc(C)cc2)cc1` (stereo not given), the results for the max response in test [1] and in test [2] were -6.97% and 1.15%, respectively. Moreover, the outcome in test [3], in test [4] and in test [5] was inactive.
Take `N=C(N)c1ccc(OCCCOc2ccc(C(=N)N)cc2)cc1`: in test [1], the max response was 2.23%. The Potency in test [2] was 7.5 µM (active). For the same compound, the compound was called inactive in test [3], in test [4] and in test [5].
As for `Cc1oc(=O)oc1COC(=O)[C@@H]1N2C(=O)[C@@H](NC(=O)[C@H](N)c3ccccc3)[C@H]2SC1(C)C`, the max response in test [1] was -5.05%; in test [2], -0.753%; in test [4] it was -3.48%. Moreover, the result in test [3] and in test [5] was inactive.
For `CCN(CC)CC(=O)OCC(=O)[C@@]1(O)CC[C@H]2[C@@H]3CCC4=CC(=O)CC[C@]4(C)[C@H]3[C@@H](O)C[C@@]21C`, the result in test [1], in test [3], in test [4] and in test [5] was inactive. Further, in test [2], the max response was 0.946%.
Consider `COc1ccc(/C(C)=C/C(=O)O)c(OC)c1`, for which the max response in test [1] was 0.36%. For the same compound, the outcome in test [2], in test [3], in test [4] and in test [5] was inactive.
With `COCCc1ccccn1`, the max response in test [1] is -7.75%; in test [2], -0.362%. Also, the call in test [3], in test [4] and in test [5] was inactive.
`CC(C)(C)CC(=O)OCC(=O)[C@@]1(O)CC[C@H]2[C@@H]3CCC4=CC(=O)C=C[C@]4(C)[C@H]3[C@@H](O)C[C@@]21C`: the max response in test [1] is -1.84%; in test [4], -9.28%. The Potency in test [2] is 15 µM (active). Also, the compound was classed as inactive in test [3] and in test [5].
Regarding `CC(C)(C)c1cc(C=O)cc(C(C)(C)C)c1O`, the max response in test [1] is 4.77%; in test [2] it was 3.28%; in test [4], 1.57%. Further, the call in test [3] and in test [5] was inactive.
On to `CO[C@@H]1[C@@H](O[C@@H]2O[C@H](C)[C@@H](O[C@H]3C[C@@](C)(O)[C@@H](O)[C@H](C)O3)[C@H](N(C)C)[C@H]2O)[C@@H](CC=O)C[C@@H](C)[C@@H](O[C@@H]2CC[C@H](N(C)C)[C@@H](C)O2)/C=C/C=C/C[C@@H](C)OC(=O)C[C@H]1OC(C)=O`, for which the outcome in test [1], in test [3] and in test [5] was inactive. Moreover, in test [2], the Potency is 8.41 µM (active). For the same compound, the max response in test [4] is -2.54%.
Regarding `COc1ccccc1N1CCN(CCN2C(=O)CC3(CCCC3)CC2=O)CC1`, the max response in test [1] is -8.79%. Also, the outcome in test [2], in test [3], in test [4] and in test [5] was inactive.
`COc1ccc2c(c1)CCCC2=O`: the figures for the max response in test [1] and in test [2] were -5.59% and -10.4%, respectively. For the same compound, the compound was classed as inactive in test [3], in test [4] and in test [5].
For `CCOC(=O)C(O)c1ccccc1` (stereo not given), the call in test [1], in test [2], in test [3] and in test [5] was inactive. Further, in test [4], the max response is 0.37%.
Regarding `CC(=O)N(CC(O)CO)c1c(I)c(C(=O)NCCO)c(I)c(C(=O)NCC(O)CO)c1I` (stereo not given), the max response in test [1] was -7.11%; in test [2], 2.15%. The compound was called inactive in test [3], in test [4] and in test [5].
As for `CC(C)OP(=O)(CP(=O)(OC(C)C)OC(C)C)OC(C)C`, the max response is -7.87% in test [1], -0.755% in test [2] and -2.18% in test [4]. The call in test [3] and in test [5] was inactive.
As for `O=C1c2ccccc2CCc2ccccc21`, the max response in test [1] was 2.21%; in test [2], -2.77%; in test [4] it was 0.759%. Moreover, the compound was classed as inactive in test [3] and in test [5].
As to `Cc1cccc(C)c1NC(=O)c1ccc(N)cc1`, the max response was -0.144% in test [1] and -2.32% in test [2]. Moreover, the outcome in test [3], in test [4] and in test [5] was inactive.
With `Nc1c(I)cc(I)c(C(=O)N(CCC(=O)O)c2ccccc2)c1I`, the max response in test [1] is 1.19%; in test [2], -0.316%; in test [4], 0.521%. Moreover, the result in test [3] and in test [5] was inactive.
With `CCOc1ncc(F)c(=O)[nH]1`, the compound was called inactive in test [1], in test [3] and in test [5]. Further, the figures for the max response in test [2] and in test [4] were -0.0366% and -1.34%, respectively.
As to `CCCc1ncc(C(=O)O)s1`, the figures for the max response in test [1] and in test [2] were -9.12% and 4.41%, respectively. Also, the outcome in test [3], in test [4] and in test [5] was inactive.
As for `COC(=O)/C=C(/C)N`, the max response in test [1] is -6.42%. For the same compound, the outcome in test [2], in test [3], in test [4] and in test [5] was inactive.
Turning to `COc1cc(C(=O)NC2CCCNC2)cc(OC)c1OC` (stereo not given), the max response in test [1] was 1.65%; in test [2], -8.29%; in test [4] it was 4.73%. Also, the result in test [3] and in test [5] was inactive.
With `Cc1c(N)cccc1C(F)(F)F`, the compound was called inactive in test [1], in test [2], in test [3] and in test [5]. Further, the max response in test [4] was -0.97%.
For the compound `Cc1coc2ccccc2c1=O`, the results for the max response in test [1] and in test [2] were -0.524% and 3.92%, respectively. The outcome in test [3], in test [4] and in test [5] was inactive.
Take `O=C(O)c1ccc(OCCN2CCCCC2)cc1`: the max response was 4.52% in test [1], -3.98% in test [2] and 1.34% in test [4]. In addition, the outcome in test [3] and in test [5] was inactive.
Consider `CC(=O)c1ccc(O)c(C(N)=O)c1`, for which the max response in test [1] is 1.65%. In addition, the compound was called inactive in test [2], in test [3], in test [4] and in test [5].
On to `Cc1cnc(NS(=O)(=O)c2ccc(N)cc2)nc1`, for which the compound was classed as inactive in test [1], in test [3] and in test [5]. Besides, the max response was -11.8% in test [2] and 2.98% in test [4].
As for `O=c1[nH]c2ccccc2c(=O)n1CCCl`, the max response is -4.5% in test [1] and -6.35% in test [2]. Besides, the compound was classed as inactive in test [3], in test [4] and in test [5].
With `CN1CC(=O)N2[C@H](c3ccc4c(c3)OCO4)c3[nH]c4ccccc4c3C[C@@H]2C1=O`, the values for the max response in test [1], in test [2] and in test [4] were 3.82%, -4.29% and 3.47%, respectively. Also, the call in test [3] and in test [5] was inactive.
In the case of `OC1(c2ccc(Cl)cc2)CCNCC1`, the figures for the max response in test [1] and in test [4] were -0.911% and -2.06%, respectively. The call in test [2], in test [3] and in test [5] was inactive.
